The whole screen tested about 1,200 compounds, of which about 290 (24%) were called active. Another 9% or so got no clear call; they are omitted. How the calls were made is not given here. The list is a sample of the results. Results with a measured potency or affinity are listed apart.
Assay: LCL viability reduction – cell-based, plate reader, cherry-picks, set 2, cytotoxicity control, dose response (AID 504882)
Conditions: EBV lymphoblastoid cells (LCL) viability; series mostly up to 19.5 µM

Structure (SMILES)	outcome
COC(=O)c1ccc(COc2ccccc2/C=C/C(=O)c2ccc(OCC(=O)O)cc2)cc1	inactive
CC(C)Oc1ccc(C(=O)Nc2nnc(SCC(=O)N3CCOCC3)s2)cc1	inactive
COC(=O)CCNc1ccc2c(c1)OCCO2	inactive
COc1ccc2[nH]c3c(=O)n(CCCCC(=O)N4CCC(C(N)=O)CC4)c(=S)[nH]c3c2c1	inactive
Cc1c(/C(O)=C2/C(=O)C(=O)N(CCN3CCOCC3)C2c2ccccn2)cnn1-c1ccccc1 (stereo not given)	inactive
O=[N+]([O-])c1cc(/C=N\O)ccc1Oc1ccc(F)cc1	inactive
CCOc1ccc(Nc2ncnc3ccc([N+](=O)[O-])cc23)cc1	inactive
O=[N+]([O-])c1ccc(/C=N/Nc2cc(Cl)nc(-c3ccccc3)n2)cc1	inactive
COc1ccc(NC(=O)COC(=O)/C=C/c2ccc(OC)c(S(=O)(=O)N3CCOCC3)c2)cc1	inactive
Cc1nc(N)nc(N)c1/C=C/C(C)(C)c1ccc(Cl)cc1	inactive
COc1cc2cc(C(=O)N3CCN(c4ccccc4OC)CC3)[nH]c2cc1OC	inactive
Cc1ccc(C(=O)NCCc2cccs2)cc1	inactive
C=CCN1CCc2cc(O)c(O)cc2C(c2ccccc2)C1 (stereo not given)	inactive
CCON1C(=O)C2(CCCCC2)C(=O)C12C=CCCC2 (stereo not given)	inactive
Cc1nc(C)n(C(C)CNC(=O)c2ccco2)n1 (stereo not given)	inactive
COc1ccc(C(c2sc3nc(C)nn3c2O)N2CCC(C(N)=O)CC2)cc1OC (stereo not given)	inactive
Cc1cc(C(=O)COc2cccnc2[N+](=O)[O-])c(C)n1-c1ccccc1F	inactive
O=C(NCCc1cn2ccccc2n1)C1CCCCC1	inactive

Structure (SMILES)	outcome
COc1ccc(-c2cc3nc(-c4ccccc4)cc(N4CCCC(O)C4)n3n2)cc1 (stereo not given)	inactive
O=C(CCc1ccccc1Cl)N1CCN(S(=O)(=O)c2ccccc2)CC1	inactive
CC[C@]1(C(=O)OC)[C@H]2C(=O)N(Cc3ccccc3)C(=O)[C@H]2[C@H]2CN=C(SCc3ccc(Cl)cc3)N21	inactive
CCc1sc(C(=O)Nc2ncccc2O)cc1C	inactive
Cc1ccc2oc(C(=O)Nc3ccc(S(=O)(=O)Nc4onc(C)c4C)cc3)c(C)c2c1	inactive
CCn1nc(C(=O)Nc2nc(-c3ccccn3)cs2)c2ccccc2c1=O	inactive
CCC(C)(C)NC(=O)C(c1ccc(F)cc1)N(CCOC)C(=O)CCC(=O)Nc1nccs1 (stereo not given)	inactive
CCOC(=O)c1c(NC(=O)C2C3CCC(O3)C2C(=O)O)sc(C)c1-c1ccc(F)cc1 (stereo not given)	inactive
CC1CCc2nc(N)c(C#N)c(-c3cccnc3)c2C1 (stereo not given)	inactive
CCSC1=C(C#N)C(c2ccc(C)o2)CC(=O)N1 (stereo not given)	inactive
Cc1cc(=O)[nH]c(=S)[nH]1	inactive
COc1ccc(S(=O)(=O)N2CCN(C(=S)NCC3CCCO3)CC2)cc1OC (stereo not given)	inactive
CCOc1ccc(N/C=C/C(=O)c2ccccc2)cc1	inactive
Cc1c(NC(=O)c2cccc(NC(=O)COc3ccccc3C#N)c2)c(=O)n(-c2ccccc2)n1C	inactive
Cn1cc(S(=O)(=O)N2CCN(C(=O)c3ccco3)CC2)c(=O)n(C)c1=O	inactive
CSc1oc(-c2ccc(F)cc2)nc1S(=O)(=O)c1ccc(F)cc1	inactive
C=CCN1CCN(C(CC(C)C)c2nnnn2CCOC)CC1 (stereo not given)	inactive

Source: PubChem BioAssay AID504882 (Broad Institute, 2011)
